Screens from PubChem.
Rab9 promoter act: qHTS Assay for Rab9 Promoter Activators | Huh7 Rab9 promoter-luciferase reporter, luminescence, 24 h | Potency, µM (series often up to 9.22 µM), without a hit: at the highest dose activation, negative = inhibition, hits mostly activators | 320,000 compounds, 2.8% hits; note: % of control where 0% means no effect; nearly all actives have a fitted effect of over 60% in size
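Luciferase signal after 10 min detection reagent at ambient indicates Rab9 promoter upregulation; stably transfected Huh7 cells were treated 24 h with compound in DMSO at 37 °C, 5% CO2.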
ELG1 genotoxic: qHTS screen for small molecules that induce genotoxicity in human embryonic kidney (HEK293T) cells expressing luciferase-tagged ELG1; Potency, µM (series often up to 46 µM), inactives show top-dose activity change, positive = activation, most hits filed as activators; 330,000 compounds, 1.3% hits; HEK293T ELG1-luciferase reporter, luminescence, 16 h; note: % of control where 0% means no effect; nearly all actives have a fitted effect of over 60% in size
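ELG1-luciferase HEK293T cells, 2,000/well; compound pinned in; 16 hr, 37 °C, 5% CO2; ONE-Glo, 30 min RT; luminescence on CCD imager.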
FLuc modulator: qHTS profiling assay for firefly luciferase inhibitor/activator using purifed enzyme and Km concentrations of substrates (counterscreen for miR-21 project). Luciferin 4-monooxygenase (Photinus pyralis), P08659. purified FLuc, Km substrates, luminescence inhibition. Potency, µM (titrated, usually from 57.5 µM), without a hit: at the highest dose activity change, negative = inhibition, hits mostly inhibitors. 360,000 compounds, 6.9% hits. AID 588342, 2011;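 note: plate controls were vehicle for no effect and reference inhibitor for full effect; nearly all actives have a fitted effect of over 55% in size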
Target sequence (P08659 whole entry, looked up): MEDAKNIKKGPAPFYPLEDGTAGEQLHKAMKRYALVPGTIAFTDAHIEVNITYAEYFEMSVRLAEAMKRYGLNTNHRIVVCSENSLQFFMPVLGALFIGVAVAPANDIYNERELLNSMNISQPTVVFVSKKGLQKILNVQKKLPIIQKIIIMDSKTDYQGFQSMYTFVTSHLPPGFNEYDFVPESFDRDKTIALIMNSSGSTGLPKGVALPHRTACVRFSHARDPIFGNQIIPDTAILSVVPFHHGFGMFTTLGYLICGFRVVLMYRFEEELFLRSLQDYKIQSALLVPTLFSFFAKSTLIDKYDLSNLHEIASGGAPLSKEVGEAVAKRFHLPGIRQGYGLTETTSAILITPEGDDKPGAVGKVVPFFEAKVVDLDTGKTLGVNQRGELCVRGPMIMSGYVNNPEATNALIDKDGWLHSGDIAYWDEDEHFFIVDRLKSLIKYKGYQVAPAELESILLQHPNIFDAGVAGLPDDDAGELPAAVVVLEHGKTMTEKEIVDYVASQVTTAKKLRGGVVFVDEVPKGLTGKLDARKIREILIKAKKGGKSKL
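Biochemical qHTS of compounds, final roughly 60 µM downward over six points, against 10 nM purified firefly luciferase using Km concentrations of substrates (10 uM D-luciferin, 10 uM ATP) in Tris acetate pH 7.5 buffer; luminescence output.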
NPC1 promoter act: qHTS Assay for NPC1 Promoter Activators; Huh7 NPC1 promoter luciferase reporter, 24 h; Potency, µM (top dose mostly 9.22 µM), for inactives: at the highest dose activation, hits mostly activators; 320,000 compounds, 2.4% hits; note: % of control where 0% means no effect; nearly all actives have a fitted effect of over 60% in size
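Compounds in DMSO were transferred onto Huh7 NPC1-luciferase reporter cells pre-incubated 2 h; after 24 h at 37 °C, Amplite reagent was dispensed and luminescence recorded 10 min later.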
KinaseGlo FLuc: Counterscreen for Luciferase (Kinase-Glo TM) Inhibition; Luciferin 4-monooxygenase (Photuris pensylvanica), Q27757; Kinase-Glo luciferase, ATP luminescence, 8 min; Potency, µM (highest dose often 38.3 µM), for the others: at the highest dose activity change, negative = inhibition, hits mostly inhibitors; 200,000 compounds, 0.28% hits; AID 1379, 2008; note: % is set by controls: 0 for no effect and ±100 for the full control effect; nearly all actives have a fitted effect of over 60% in size
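Light output from Kinase-Glo luciferase with luciferin and 10 uM ATP in 50 mM imidazole pH 7.2, KCl, MgCl2, Tween 20, BSA; compound pin-delivered, 8-min ambient incubation, then luminescence read.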
SMN2 splice up: qHTS Assay for Enhancers of SMN2 Splice Variant Expression. AID 1458, 2008. Potency, µM (doses to about 46.1 µM), for the others: at the highest dose activity change, positive = activation, actives largely listed as activators. 210,000 compounds, 2.8% hits. HEK293 SMN2-luciferase splicing reporter, luminescence, 30-36 h; note: % of control where 0% means no effect; nearly all actives have a fitted effect of over 55% in size
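HEK293 cells carry an SMN2 […]–luciferase reporter in which exon 7 inclusion puts luciferase in frame. Cells were plated 10-12 h before compound addition, then incubated 30-36 h at 37C. ONE-Glo luminescence was read; sodium butyrate at 4.5 mM final served as control.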
An asterisk follows results filed as active; ? = inconclusive; · = no result given; [ ] = dose if it differs, or a comment. The list is not random: actives were taken first. Their share in the collection is about 7.5%. Calls come from the whole dose curve; as a rule, active = well fitted curve in the direction sought with a large enough effect; inconclusive = small, poorly fitted or top-dose-only effect, or another doubt; inactive = no such curve, though single readings can be large; an effect the other way counts as inactive or inconclusive. Potency is the fitted concentration of half-maximal effect.

SMILES	Rab9 promoter act	ELG1 genotoxic	FLuc modulator	NPC1 promoter act	KinaseGlo FLuc	SMN2 splice up
O=C(NCC(c1ccc2c(c1)OCO2)N1CCOCC1)c1ccc(F)cc1 (stereo not drawn)	·	·	-3%	·	·	·
CC(=O)N1N=C(c2cccc(Cl)c2)OC1c1ccc(C(C)C)cc1 (stereo not drawn)	23%	18µM*	24µM*	17%	0%	4%
Cc1ccc(-n2ncc3c(NC4CCCCCC4)ncnc32)cc1	·	·	0.95µM*	·	·	·
O=C(/C=C/Nc1ccc(Nc2ccccc2)cc1)c1cccs1	2µM*	?	4.3µM*	4µM*	-13%	·
O=C1NN(c2ccc(Cl)c(Cl)c2)C(=O)/C1=C/c1ccc(-c2ccccc2C(=O)O)o1	-4%	1%	?	-3%	·	·
Cc1cccc(-c2nnc(SCc3ccccc3)o2)c1	?	?	11µM*	?	-2%	?
Cc1cccc(NC(=O)CSc2nc(C3CCCC3)nc3c2c(=O)n(C)c(=O)n3C)c1C	·	·	-2%	·	·	·
CCOc1cc(C2NN=C(c3ccccc3)S2)ccc1OCc1ccc(F)cc1 (stereo not drawn)	3.2µM*	8.2µM*	6µM*	?	-7%	13µM*
O=C(CN1C(=O)C2C3C=CC(C3)C2C1=O)Nc1ccc2c(c1)OCCO2 (stereo not drawn)	3.5µM*	?	17µM*	?	0%	21%
O=C(Nc1ccc(Cl)c(Cl)c1)c1ccncc1	22%	7%	?	26%	-4%	18%
Cc1ccc(NC(=O)c2ccc(CSc3ccccn3)cc2)cc1	?	1%	?	?	-3%	-6%
CC1(C)Cc2nc3sc4c(SCC(=O)NCc5ccco5)ncnc4c3cc2CO1	?	2.1µM*	5.4µM*	-2%	-3%	?
NC1=NC(S)C2N=CN=C2N1 (stereo not drawn)	·	·	·	·	·	-48%
O=C(NCc1ccccc1F)C(=O)NCC(c1cccs1)S(=O)(=O)c1cccs1 (stereo not drawn)	·	·	-7%	·	·	·
COc1ccc(Nc2cccc3ccccc23)cc1	?	9%	27µM*	19%	·	·
Cc1cc(NC(=O)CSCC(=O)Nc2nc3ccc(F)cc3s2)no1	-6%	1%	-17%	4%	·	·
Cc1ccccc1C(=O)N/N=C/c1cccc2ccccc12	-4%[1.84 µM]	16%	5.4µM*	15%	·	·
Cc1nc(-c2ccc(C(=O)Nc3ccc(F)cc3)cc2)cs1	?	21µM*	0.76µM*	?	?	8%
CCCc1cc(=O)[nH]c(Nc2ccc(O)cc2C)n1	·	·	0%	·	·	15%
COc1ccc(S(=O)(=O)c2c(SC)nn(Cc3ccccc3C)c2NC(C)=O)cc1	·	·	-1%	·	·	·
Clc1cccc(-n2ncc3c(Nc4ccc5c(c4)OCCO5)ncnc32)c1	·	·	13µM*	·	·	·
COC(=O)N/N=C(\C)c1ccc(C)c([N+](=O)[O-])c1	0%	7%	?	0%	-13%	?
CCOC(=O)c1sc(NCCNc2nc(C)c(C(=O)OCC)s2)nc1C	-2%	1%	1%	-4%	1%	14%
CCC(=O)Nc1cccc(-c2ccc(N3CCN(C)CC3)nn2)c1	?	?	6.7µM*	2.5µM*	·	·
CCCCOC(=O)c1ccc(NC(=O)Cn2nnc3sc4c(c3c2=O)CCCC4)cc1	·	·	-19%	·	·	2%
SMILES	Rab9 promoter act	ELG1 genotoxic	FLuc modulator	NPC1 promoter act	KinaseGlo FLuc	SMN2 splice up
COc1ccc(Br)cc1CNC(=O)C1CCCCN1S(=O)(=O)c1ccc(F)cc1 (stereo not drawn)	·	·	-10%	·	·	·
Cc1nc(-c2ccccc2)sc1-c1ccn[nH]1	2.8µM*	2.6µM*	1.5µM*	1.4µM*	-3%	7.9µM*
Cc1cc(C)c(NC(=O)CN2C(=O)CCn3nc(-c4cccn4C)cc32)c(C)c1	·	·	-6%	·	·	·
Cc1ccc(/C=N/Nc2ncc(Cl)cc2Cl)s1	?	?	6µM*	3.5µM*	-4%	?
COC(=O)c1ccc(COc2ccccc2/C=C/C(=O)c2ccc(OCC(=O)O)cc2)cc1	3%	-5%	5.4µM*	0%	·	·
Cc1ccc(NC(=O)CCS(=O)(=O)c2ccc3c(c2)oc(=O)n3C)c(Br)c1	·	·	5%	·	·	·
Cc1ccc(NC(=O)Nc2ccon2)cc1Cl	23%	3%	19µM*	21%	·	·
CCc1ccc(Nc2ncnc3nc[nH]c23)cc1	2µM*	?	11µM*	2.2µM*	·	·
Oc1oc(-c2ccccc2)nc1C=Nc1ccccc1	21%	16%	11µM*	21%	-3%	26%
O=C(Nc1ccccc1Br)c1ccc2nccnc2c1	2µM*	0%	6.7µM*	3.2µM*	·	·
O=C(Nc1cccc2nsnc12)c1ccc(F)cc1	12%	-4%	?	6%	-25%	?
COc1ccc(/C=N/NC(=O)c2nc(-c3ccccc3)cc(-c3ccccc3)n2)cc1OC	-3%	-1%	2.4µM*	3%	-6%	-37%
Cc1cc2sc3ccccc3c(=O)c2c(C)c1O	21%	15%	8.5µM*	16%	2%	·
CCCC(=O)N1CCc2cc(-c3nc(N)sc3C)ccc21	3.2µM*	?	12µM*	?	·	·
Cc1cc(C)n(C(C)CC(=O)Nc2ccc(Cl)cc2C)n1 (stereo not drawn)	·	·	0%	·	·	·
CCCCOc1ccc(C(=O)Nc2cc(C)c(OCC(=O)N3CCOCC3)c(C)c2)cc1	0%	-6%	2.1µM*	14%	6%	-68%
Cc1ccc(NC(=O)CSc2nc(NS(=O)(=O)c3ccccc3)cc(=O)[nH]2)cc1	0%	2%	-3%	0%	0%	-12%
O=C1c2ccccc2C(=O)c2c(O)ccc(O)c21	·	·	·	·	1%	-3%
Cc1cc(C)cc(C(=O)Nc2nnc(SCC(=O)N3CCCc4ccccc43)s2)c1	1%	2%	?	-2%	5%	3%
C=CCn1cccc(C(=O)Nc2ccc(OC)cc2)c1=O	?	12%	?	?	-14%	·
Cc1ccc(-c2csc(NC(=O)CN3C(=O)CCC3=O)n2)cc1	-22%	4%	-1%	-2%	-5%	9%
O=C(c1ccco1)N1CCN(c2c([N+](=O)[O-])nn(-c3cccc(Cl)c3)[n+]2[O-])CC1	-2%	-1%	-6%	-6%	-3%	-9%
CCOc1ccccc1-c1nc(C(N)=O)c2c(n1)n(-c1ccc3c(c1)OCO3)c(=O)n2C	·	·	-3%	·	·	·
